12-LOX inh – blocks human arachidonate 12S-lipoxygenase. P18054. actives 1.1% (n = 580,000). Potency, µM (top dose mostly 108 µM), inactives show at the top dose activity change, negative = inhibition, usual class: inhibitors. purified 12hLO, xylenol orange hydroperoxide absorbance; also: % is scaled to controls: 0 for no effect and ±100 for the full control effect
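Purified human 12hLO (150 nM final) in 25 mM Hepes, 0.01% Triton X-100, pH 7.0 was preincubated 15 min at room temperature with compound. Then 40 uM arachidonic acid was added, 30 min. Hydroperoxide was read by Fe-XO absorbance ratio 573/405 nm.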
HP1b binding inh – HP1-beta chromodomain-methylated histone interaction inhibition. AlphaScreen HP1-beta / biotin-H3K9me3 peptide binding. Potency, µM (highest dose often 114 µM), inactives show top-dose activity change, negative = inhibition, most hits filed as inhibitors. actives 0.56% (n = 390,000); also: nearly all actives have a fitted effect of over 70% in size
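Compound inhibition of the preformed complex between 50 nM HP1-beta and 50 nM biotinylated H3K9me3 peptide was read by AlphaScreen. Buffer was PBS pH 7.4 with 0.01% Tween-20. Incubations ran 30 min at room temperature, with 10 ug/mL donor/acceptor beads.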
BAZ2B inh – blocks human BAZ2B; AlphaScreen BAZ2B-H3K14Ac peptide displacement; AID 504333; actives 4.4% (n = 360,000); Potency, µM (highest dose often 114 µM), for inactives: top-dose activity change, negative = inhibition, most hits filed as inhibitors; Q9UIF8; also: % is scaled to controls: 0 for no effect and ±100 for the full control effect; nearly all actives have a fitted effect of over 60% in size
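AlphaScreen displacement of biotin-H3(5-23)K14Ac peptide (50 nM final) from BAZ2B (50 nM final) in PBS pH 7.4, 0.01% Tween-20; complex preformed 30 min RT, then compounds (top 110 uM) 30 min RT, beads 20 min dark.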
PLK1 PBD block – PLK1 (human) polo-box domain binding inhibition | actives 2.8% (n = 360,000) | Potency, µM, without a hit: max response, negative = inhibition, hits mostly inhibitors | P53350 | Plk1 PBD binding of FITC phosphopeptide, fluorescence polarization; also: series mostly up to about 57 µM; % is scaled to controls: 0 for no effect and ±100 for the full control effect; nearly all actives have a fitted effect of over 65% in size
JMJD2A Tudor – JMJD2A Tudor domain (human) inhibition; O75164; AlphaScreen JMJD2A-Tudor / H3K4me3 peptide binding; Potency, µM (top dose mostly 114 µM), inactives show top-dose activity change, negative = inhibition, most hits filed as inhibitors; actives 4.4% (n = 390,000); also: % is scaled to controls: 0 for no effect and ±100 for the full control effect; nearly all actives have a fitted effect of over 50% in size
G9a block – inhibitors of human histone lysine methyltransferase G9a; Q96KQ7; G9a H3K9 monomethylation, AlphaScreen, 2 h; Potency, µM (highest dose often 102 µM), inactives show at the highest dose activity, negative = inhibition, hits mostly inhibitors; actives 8.8% (n = 350,000); also: % is scaled to controls: 0 for no effect and ±100 for the full control effect; nearly all actives have a fitted effect of over 75% in size
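Readings reflect AlphaScreen signal from monomethyl-H3K9 antibody detection. HMT at 20 nM; substrate b-H3K9 500 nM; cofactor SAM 20 uM; 2 h RT reaction; compounds tested as titrations in qHTS with 15 min preincubation.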
* = called active by the depositor; ? = inconclusive; . = no result given; [ ] = dose if it differs, or a comment. Shown are actives, neighbours in structure and some others; about 9% of the full set was active somewhere. Calls follow the shape of the dose curve; as a rule, active = well fitted curve in the direction sought with a large enough effect; inconclusive = small, poorly fitted or top-dose-only effect, or another doubt; inactive = no such curve, though single readings can be large; an effect the other way counts as inactive or inconclusive. Potency is read from the fitted curve at half-maximal effect.

SMILES	12-LOX inh	HP1b binding inh	BAZ2B inh	PLK1 PBD block	JMJD2A Tudor	G9a block
Cc1ccc(C)c(-c2nn(-c3cc(N4CCN(CCO)CC4)ccc3[N+](=O)[O-])c(=O)c3ccccc23)c1	?	?	44.7µM*	-3.5%	35.5µM*	39.8µM*
Cc1[nH]n(-c2ccccc2)c(=O)c1/C=N/c1ccccn1	?	9.5%	?	0.4%	-1.5%	-23.9%
Cc1ccccc1OCCCn1c(CO)nc2ccccc21	7.5%	39.3%	-3.1%	-8.9%	-14.0%	-4.8%
CCN1CCCc2cc(CN(CCN3CCOCC3)C(=S)Nc3cccc(Cl)c3)ccc21	-4.8%	?	7.08µM*	-1.7%	11.2µM*	?
Cc1ccccc1C(=O)N1CCC(C(=O)Nc2ccccc2Cl)CC1	171.9%	24.6%	2.3%	3.6%	1.4%	30.6%
Cc1ccc(S(=O)(=O)CC(=O)N(CCCN2CCOCC2)c2nc3c(F)cccc3s2)cc1	-12.2%	12.8%	-6.8%	4.0%	-8.2%	?
CC(C)OC(=O)n1c(=S)oc2ccccc21	9.8%	9.8%	?	-7.7%	8.7%	?
Cc1cccc2nc(CSc3nnc(N)s3)cn12	4.6%	14.3%	1.1%	-23.3%	-9.3%	31.6µM*
CCC(=O)N1c2ccccc2CC1C(=O)NCCN1CCN(c2cccc(Cl)c2)CC1 (stereo unspecified)	-12.8%	-5.4%	?	.	?	10.8%[59 µM]
ON=C1c2cc(OCCN3CCCCC3)ccc2-c2ccc(OCCN3CCCCC3)cc21	.	-4.3%	?	18.9µM*	?	.
O=[N+]([O-])c1ccc(O)c(CN2CCCCCC2)c1	-5.4%	11.0%	3.3%	-6.7%	-10.3%	1.1%[0.501 µM]
CNC(=S)N/N=C/c1c(C)c(C(=O)c2ccc(F)cc2)n2ccccc12	35.5µM*	-13.0%	-19.1%	-5.9%	-8.5%	-5.2%
O=[N+]([O-])c1ccccc1N/N=C\c1ccccc1Cl	-4.0%	1.3%	-9.7%	-5.4%	-18.6%	-4.5%[59 µM]
Cc1ccc(-c2noc([C@@H]3C[C@@H](O)CN3Cc3ncc[nH]3)n2)cc1F	47.9%[176 µM]	.	.	.	.	.
COc1ccc(NS(=O)(=O)c2cc(Br)cc3c2N(C(C)=O)CC3)cc1	0.0%	25.5%	-20.6%	-10.5%	-14.4%	-14.1%
O=C(COc1ccccc1)Nc1nnc(-c2ccco2)o1	26.7%	15.2%	17.8µM*	-3.2%	14.1µM*	?
COc1cc(C(=O)NCC(c2cccnc2)N2CCc3ccccc32)cc(OC)c1OC (stereo unspecified)	3.2%	18.8%	5.5%	.	-7.9%	-5.5%[59 µM]
COc1ccc(C(=O)Nc2cccc(C(=O)N/N=C/c3ccc(OC)cc3OC)c2)cc1	8.0%	25.7%	-20.3%	-15.5%	-22.0%	7.5%
Cc1cc(=O)n2c(C(=O)Nc3ccc(C(=O)OC(C)C)cc3)c(C(=O)Nc3ccccc3)sc2n1	19.8%	62.0%	-20.8%	?	-18.5%	44.7µM*
CC(=O)N1CCc2cc(C(=O)CN3CCCCC3)ccc21	-5.2%	36.3%	3.3%	-8.4%	-26.4%	50.1µM*
CC1=C(C(N)=O)C(c2ccccc2Br)n2ncnc2N1 (stereo unspecified)	-23.8%	26.3%[57 µM]	-1.2%	.	3.5%	-39.2%[59 µM]
CN(C)c1ccc(C(CNC(=O)c2ccccc2)N2CCc3ccccc32)cc1 (stereo unspecified)	-27.2%	?	11.2µM*	.	12.6µM*	12.6µM*
S=c1[nH]nc2n1CCCN2	?	-11.4%	-1.5%	29.9µM*	?	-47.7%[59 µM]
O=C(COc1ccc(Cl)cc1)NNC(=S)NCc1ccccc1	?	16.2%	24.7%	-26.1%	-15.6%	31.6µM*
Cc1ccc(/C=C2\CCc3ccccc3C2=O)cc1	-9.7%	.	.	.	.	.
SMILES	12-LOX inh	HP1b binding inh	BAZ2B inh	PLK1 PBD block	JMJD2A Tudor	G9a block
COc1cc(OC)cc(-c2nnc(SCC(=O)c3ccc([N+](=O)[O-])cc3)o2)c1	-3.7%	44.0%	-17.0%	.	2.2%	5.6%[59 µM]
COc1ccc(NC(=O)c2cc(C3CCCCN3C(=O)CCc3ccccc3)on2)c(C)c1 (stereo unspecified)	?	.	.	4.8%	.	.
Cc1c(C(=O)O)cccc1-c1ccc(/C=C2\SC(=O)NC2=O)o1	-17.5%	17.1%	-6.5%	-19.1%	-27.6%	.
COc1ccc(CN2C(=O)C(n3c(C)ccc3C)c3cc(OC(F)(F)F)ccc32)cc1 (stereo unspecified)	39.8µM*	.	.	.	.	.
O=C(Nc1cc([N+](=O)[O-])c2[nH]c(=O)c3ccccc3c2c1)C(F)(F)F	3.1%	11.8%	.	-3.2%	-5.6%	.
COc1ccc(-c2nnc(SCC(=O)NC3CC3)o2)c(OC)c1	-11.1%	17.1%	7.7%	-12.4%	-4.1%	-32.9%
COc1cc(C2CC(=O)N3CN(c4ccccc4C)CSC3=C2C#N)cc(OC)c1OC (stereo unspecified)	?	.	?	.	.	1.41µM*
COc1cc(/C=N/Nc2ccc([N+](=O)[O-])cn2)cc(OC)c1O	-3.3%	81.7%	-27.6%	-4.4%	-22.5%	8.91µM*
CC(=O)Nc1ccc(-c2nnc(SCc3ccc(C)cc3)n2C)cc1	?	29.7%	4.3%	-3.5%	-11.5%	5.01µM*
COc1cc(C(=O)N2CCN(Cc3ccc4c(c3)OCO4)CC2)c([N+](=O)[O-])cc1OC	-2.1%	27.2%	1.2%	1.0%	-15.4%	13.3%
C=CCn1c(SCC(=O)N2c3ccccc3Sc3ccccc32)nnc1-c1ccco1	22.4µM*	-6.7%	?	-4.3%	-33.8%	?
Cc1cccnc1NC(=O)Nc1cccc(C(F)(F)F)c1	-0.7%	21.5%	-28.8%	-4.8%	-32.5%	-9.4%[12.7 µM]
O=C(c1ccc2c(c1)OCO2)N1CCC(c2nnc3n2CCNC3)CC1	10µM*	.	.	.	.	.
O=C(Nc1ccc(S(=O)(=O)N2CCCCC2)cc1)C1CCCCC1	2.8%	-1.0%	2.4%	-13.8%	-5.7%	-36.7%
COc1ccc(NC(=O)CCC(=O)Nc2cc(OC)c(NC(=O)c3cccs3)cc2OC)cc1	-26.4%	38.8%	1.7%	-0.3%	-3.5%	3.2%[59 µM]
CN1C(=O)c2oc3ccccc3c(=O)c2C1c1ccncc1 (stereo unspecified)	.	9.7%	-22.9%	26.7µM*	56.2µM*	8.91µM*
Cc1ccc(NCC(=O)Nc2ccc(Br)cc2)cc1C	238.3%	37.4%	?	-1.1%	-15.3%	56.2µM*
Cc1ccccc1C(=O)N1CCC2(CC1)NC(=O)N(c1cccc(F)c1)N2	1.78µM*	.	.	.	.	.

Screens (PubChem BioAssay)
